Some test systems named below: NCI-H23 lung; NCI-H226 lung; NCI-H322M lung; HOP-62 NSCLC; NCI-H460 lung; HOP-92 NSCLC; NCI-H522 lung; A549/ATCC NSCLC; 786-0 renal; COLO 205 colon.
Holding throughout (test): NCI-60 one-dose screen, 48 h (100 = growth as untreated, 0 = no growth, -100 = all killed)
Holding throughout (conditions): 10 µM unless noted

We go through 13 molecules from PubChem BioAssay (NCI).

About 83,000 compounds went through this panel and 20% of them were active in at least one assay; those are over-represented in the sample as a whole.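 Single-dose data. Exposure time 48 hours. Values below 10 considered active.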 Unmarked numbers belong to inactive results. Active and inactive are the calls of the source.

On to `CC(C)[C@]12O[C@H]1[C@@H]1O[C@]13[C@]1(O[C@H]1C[C@H]1c4c(C(=O)c5ccccc5)oc(OC(=O)c5ccccc5)c4CC[C@@]13C)[C@@H]2O`, for which the growth was -14.9% (active) in the assay on NCI-H23 lung; -12.8% (active) with NCI-H226 lung; 9.46% (active) in the assay with NCI-H322M lung; -0.399% (active) in the assay with HOP-62 NSCLC; 9.07% (active) in the assay with NCI-H460 lung; -9.38% (active) in the assay with HOP-92 NSCLC. For the same molecule, the growth in the assay with NCI-H522 lung is -39.6% (active); in the assay with A549/ATCC NSCLC it was 1.72% (active); with 786-0 renal it was 1.31% (active); in the assay on COLO 205 colon it was -57% (active).

In the case of `CCOC(=O)[C@@H](C)C[C@H](Cc1ccccc1)NC(=O)c1csc([C@@H](C[C@H](C(C)C)N(C)C(=O)[C@@H](NC(=O)[C@H]2C[C@H](O)CCN2C)C(C)C)OC(C)=O)n1`, the growth in the assay with NCI-H23 lung is 30.7%; in the assay on NCI-H226 lung it was -29.5% (active); with NCI-H322M lung, 43.3%; in the assay on HOP-62 NSCLC, 10.7%; in the assay on NCI-H460 lung it was 5.02% (active); in the assay with HOP-92 NSCLC, 26.3%. In addition, the growth in the assay on NCI-H522 lung is -39% (active); in the assay with A549/ATCC NSCLC it was 13.5%; in the assay on 786-0 renal it was 11.2%; in the assay with COLO 205 colon, -61.4% (active).

In the case of `CCOC(=O)c1c(C)n(Cc2ccccc2)c2cc(CN(C)C)c(O)cc12`, the growth in the assay with NCI-H23 lung was 57.2%; in the assay on NCI-H226 lung, 91.3%; with NCI-H322M lung, 41.8%; in the assay with HOP-62 NSCLC, 47.9%; in the assay on NCI-H460 lung, 53.4%; with HOP-92 NSCLC, 8.81% (active). In addition, the growth in the assay on NCI-H522 lung is 77.9%; in the assay on A549/ATCC NSCLC, 79.5%; in the assay on 786-0 renal, 57.8%; in the assay with COLO 205 colon it was 58%.

For `Oc1ccc2c3c1OC1[C@@H](O)CC[C@@]4(O)[C@@H](C2)N(CC2CCC2)CC[C@]314` (stereo not given in full), the growth was 104% in the assay with NCI-H23 lung; 99.1% with NCI-H226 lung; 97.7% with NCI-H322M lung; 107% in the assay on HOP-62 NSCLC; 115% in the assay on NCI-H460 lung; 86.8% in the assay with HOP-92 NSCLC. The growth was 86.3% with NCI-H522 lung, 98.9% in the assay on A549/ATCC NSCLC, 96.6% in the assay on 786-0 renal and 113% in the assay on COLO 205 colon.

On to `CCOC(=O)[C@@H](C)C[C@H](Cc1ccccc1)NC(=O)c1csc([C@@H](C[C@H](C(C)C)N(C)C(=O)[C@@H](NC(=O)[C@H]2CCCCN2C)C(C)(C)CC)OC(C)=O)n1`, for which the growth is 26.9% in the assay with NCI-H23 lung; -41.7% (active) with NCI-H226 lung; 34.4% in the assay with NCI-H322M lung; 18.8% in the assay with HOP-62 NSCLC; -10.1% (active) in the assay with NCI-H460 lung; 16% with HOP-92 NSCLC. Besides, the growth with NCI-H522 lung was -32.8% (active); in the assay on A549/ATCC NSCLC it was 10.1%; in the assay with 786-0 renal, 1.55% (active); in the assay on COLO 205 colon, -62.6% (active).

Turning to `COc1ccc(/C=C\c2cc(OC)c(OC)c(OC)c2)cc1OCC(=O)Nc1nc2ccc(F)cc2s1`, the growth in the assay on NCI-H23 lung is 34.4%; in the assay with NCI-H226 lung, 42.4%; with NCI-H322M lung, 70.8%; in the assay with HOP-62 NSCLC, 51%; with NCI-H460 lung, 23.9%; in the assay on HOP-92 NSCLC, 57.7%. For the same molecule, the growth with NCI-H522 lung is 6.14% (active); with A549/ATCC NSCLC, 31%; with 786-0 renal, 65%; with COLO 205 colon, 32.3%.

On to `O=NNc1ccccn1`, for which the growth in the assay on NCI-H23 lung is 79.4%; in the assay with NCI-H226 lung it was 91.1%; in the assay on NCI-H322M lung, 126%; with HOP-62 NSCLC, 90.3%; in the assay with NCI-H460 lung, 41.7%; with HOP-92 NSCLC, 92.1%. Moreover, the growth in the assay with NCI-H522 lung is 64.3%; with A549/ATCC NSCLC it was 95.1%; in the assay with 786-0 renal it was 106%; in the assay with COLO 205 colon, 95.8%.

As to `COC(=O)C1OC(Oc2ccc(N(CCCl)CCCl)cc2)C(OC(C)=O)C(OC(C)=O)C1OC(C)=O` (stereo not given), the growth was 92.9% in the assay on NCI-H23 lung; 96.7% in the assay on NCI-H226 lung; 108% with NCI-H322M lung; 94.4% with HOP-62 NSCLC; 29.3% in the assay with NCI-H460 lung; 78% in the assay with HOP-92 NSCLC. The growth was 67.9% in the assay with NCI-H522 lung, 75.9% with A549/ATCC NSCLC, 75% in the assay with 786-0 renal and 95.3% in the assay on COLO 205 colon.

Consider `COC(=O)[C@@H](C)C[C@H](Cc1ccccc1)NC(=O)c1csc([C@@H](C[C@H](C(C)C)N(C)C(=O)[C@@H](NC(=O)[C@H]2CCCCN2C)c2ccc(F)cc2)OC(C)=O)n1`, for which the growth was 25.6% with NCI-H23 lung; 29.4% in the assay with NCI-H226 lung; 37.4% in the assay with NCI-H322M lung; 3.87% (active) with HOP-62 NSCLC; 3.62% (active) with NCI-H460 lung; 4.81% (active) in the assay on HOP-92 NSCLC. Further, the growth with NCI-H522 lung is -2.85% (active); with A549/ATCC NSCLC, 13.9%; with 786-0 renal, 15.7%; in the assay with COLO 205 colon it was -53.8% (active).

Turning to `CCn1nccc1NC(=O)C(=O)c1cn(Cc2ccc(F)cc2)c2cccc(OC)c12`, the growth in the assay with NCI-H23 lung is 95.8%; in the assay with NCI-H226 lung, 75.1%; in the assay with NCI-H322M lung it was 102%; in the assay with HOP-62 NSCLC, 75.9%; in the assay on NCI-H460 lung, 98.2%; in the assay on HOP-92 NSCLC, 46.6%. For the same molecule, the growth was 57.3% in the assay with NCI-H522 lung, 92.4% in the assay with A549/ATCC NSCLC, 72.7% with 786-0 renal and 106% in the assay with COLO 205 colon.

Take `CC(C)(C)N1CC1C#N` (stereo not given): the growth with NCI-H23 lung was 99.5%; in the assay with NCI-H226 lung, 103%; in the assay on NCI-H322M lung, 96.3%; with HOP-62 NSCLC, 105%; in the assay with NCI-H460 lung it was 105%; with HOP-92 NSCLC, 105%. Also, the growth was 96% in the assay with NCI-H522 lung, 105% in the assay on A549/ATCC NSCLC, 98.6% with 786-0 renal and 98.7% in the assay with COLO 205 colon.

As for `COC(=O)[C@H](Cc1ccccc1)NC(=O)c1csc([C@@H](C[C@H](C(C)C)N(C)C(=O)[C@@H](NC(=O)[C@H]2CCCN2C)C2CC2)OC(C)=O)n1`, the growth in the assay on NCI-H23 lung is 35.9%; in the assay on NCI-H226 lung, 58%; in the assay with NCI-H322M lung it was 50.3%; with HOP-62 NSCLC it was 34.9%; with NCI-H460 lung, 4.53% (active); in the assay on HOP-92 NSCLC it was 8.6% (active). For the same molecule, the growth is 0.953% (active) in the assay on NCI-H522 lung, 23.2% with A549/ATCC NSCLC, 31.6% in the assay with 786-0 renal and -26.7% (active) with COLO 205 colon.

Regarding `O=[N+]([O-])c1cc([N+](=O)[O-])c(Nn2c3ccccc3c3ccccc32)c([N+](=O)[O-])c1`, the growth was -3.12% (active) with NCI-H23 lung; -1.91% (active) with NCI-H226 lung; 2.33% (active) with NCI-H322M lung; -11.8% (active) in the assay on HOP-62 NSCLC; 3.43% (active) in the assay with NCI-H460 lung; -28.1% (active) in the assay on HOP-92 NSCLC. For the same molecule, the growth in the assay with NCI-H522 lung was -25.4% (active); in the assay on A549/ATCC NSCLC, 4.97% (active); with 786-0 renal, 0.775% (active); in the assay with COLO 205 colon it was -65.2% (active).
